Data reported in PubChem BioAssay (NCATS).
Inconclusive results are not listed. Activity calls are given as the source filed them. Calls come from the whole dose curve; as a rule, active = well fitted inhibition curve with a large enough effect; inconclusive = small, poorly fitted or top-dose-only effect; inactive = flat fitted curve, though single readings scatter.

Assays:
Experiment in all cases: qHTS profiling for inhibitors of Plasmodium falciparum proliferation (AID 504749); note: nearly all actives have a fitted effect of over 60% in size
Conditions in all cases: P. falciparum in erythrocytes, SYBR Green DNA, 72 h; series mostly up to 28.7 µM
CP217 = test system: CP217
How it was run: (§1)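 SYBR Green fluorescence (ex 485 nm, em 535 nm) reports parasite DNA after 72 h compound exposure of infected red cells at 0.3% parasitemia, 2.5% hematocrit; signal normalized to 0.29 uM artemisinin and vehicle wells.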

CP237 = test system: CP237
How it was run: as §1

CP238 = test system: CP238
How it was run: as §1

CP247 = test system: CP247
How it was run: as §1

CP250 = test system: CP250
How it was run: as §1

CP252 = test system: CP252
How it was run: as §1

CP256 = test system: CP256
How it was run: as §1

CP260 = test system: CP260
How it was run: as §1

CP262 = test system: CP262
How it was run: as §1

CP265 = test system: CP265
How it was run: as §1

CP266 = test system: CP266
How it was run: as §1

CP268 = test system: CP268
How it was run: as §1

CP269 = test system: CP269
How it was run: as §1

CP286 = test system: CP286
How it was run: as §1

CP291 = test system: CP291
How it was run: as §1

CP297 = test system: CP297
How it was run: as §1

CP305 = test system: CP305
How it was run: as §1

CP315 = test system: CP315
How it was run: as §1

CP325 = test system: CP325
How it was run: as §1

CP329 = test system: CP329
How it was run: as §1

Measured: Potency

CCCCOc1cc(C(=O)OCCN(CC)CC)ccc1N
inactive: all assays above

CCCCCCCCCCCCOS(=O)(=O)O
inactive: all assays above

NCCNCCNCCNCCN
inactive: all assays above

O=C(CCCN1CCN(c2ccccn2)CC1)c1ccc(F)cc1
inactive: all assays above

O=C(O)CC(O)C(=O)O (stereo not given)
inactive: all assays above

NCCNCCNCCN
inactive: all assays above

CC(=O)CCC(=O)O
inactive: all assays above

O=C1OC(OC(=O)c2cccnc2Nc2cccc(C(F)(F)F)c2)c2ccccc21 (stereo not given)
inactive: all assays above

Cc1c(Cl)cccc1Nc1ccccc1C(=O)O
inactive: all assays above

COc1cc(C)c(Cc2cnc(N)nc2N)cc1OC
inactive: all assays above

Oc1cn2c(n1)Nc1ccc(Cl)c(Cl)c1C2
inactive: all assays above

CCCCc1ncc(/C=C(\Cc2cccs2)C(=O)O)n1Cc1ccc(C(=O)O)cc1
inactive: all assays above

COc1ccccc1O
inactive: all assays above

CCCCCCCCCCCCCCCC(=O)NCCO
inactive: all assays above

O=c1cc[nH]c(=O)[nH]1
inactive: all assays above
